# Measured values from the supplement of paper PMC10811239.
# Legend:
# Assay in all cases: bioluminescence (viable cell) signal fold change after vs before treatment, normalised to DMSO (ratio); higher = more tumour cell growth / less inhibition
# Conditions in all cases: 10 µM; treatment time 6 days
# [1] = system: LEGO organoid PT (PTEN-/-; TP53-/-)
# Method: (§1)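 Luc2-labelled iPSC-derived glioblastoma-like organoids (LEGOs, genotypes PT = PTEN-/-;TP53-/-, PTCC = plus CDKN2A/B-/-, PTN = plus NF1-/-) were treated with 10 uM drug for 6 days (applied every other day) at 37 C. Bioluminescence imaging was done before treatment and 2 days after the last dose. BLI signals were normalised to the DMSO control on the same day and then to the pre-treatment signal (N=3).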
# [2] = system: LEGO organoid PTCC (PTEN-/-; TP53-/-; CDKN2A-/-; CDKN2B-/-)
# Method: as §1
# [3] = system: LEGO organoid PTN (PTEN-/-; TP53-/-; NF1-/-)
# Method: as §1
Compound,bioluminescence [1],bioluminescence [2],bioluminescence [3]
COc1ccccc1Oc1c(NS(=O)(=O)c2ccc(C(C)(C)C)cc2)nc(-c2ncccn2)nc1OCCO [Bosentan],0.81,1.68,1.28
O=C(c1cc(Cc2n[nH]c(=O)c3ccccc23)ccc1F)N1CCN(C(=O)C2CC2)CC1 [Olaparib],1.23,1.32,0.865
CC(C)Nc1cccnc1N1CCN(C(=O)c2cc3cc(NS(C)(=O)=O)ccc3[nH]2)CC1.CS(=O)(=O)O [Delavirdine mesylate],0.826,0.912,1.76
CCc1cc2c(cc1N1CCC(N3CCOCC3)CC1)C(C)(C)c1[nH]c3cc(C#N)ccc3c1C2=O.Cl [Alectinib hydrochloride],0.656,0.838,1.36
Cl.Cl.OCCOCCN1CCN(C(c2ccccc2)c2ccc(Cl)cc2)CC1 (stereo unspecified) [Hydroxyzine dihydrochloride],1.29,0.859,2.31
CC(C)Oc1ccc(-c2nc(-c3cccc4c3CC[C@@H]4NCCO)no2)cc1C#N [Ozanimod],0.725,0.828,0.741
C[C@]12CCC3=C4CCC(=O)C=C4CC[C@H]3[C@@H]1CC[C@@]2(O)CC#N [Dienogest],0.653,3.61,0.658
CC(=O)O.Cc1c(-c2ccc(O)cc2)n(Cc2ccc(OCCN3CCCCCC3)cc2)c2ccc(O)cc12 [Bazedoxifene acetate],0.897,1.37,0.0363
CCN(CC)CC#CCOC(=O)C(O)(c1ccccc1)C1CCCCC1 (stereo unspecified) [Oxybutynin],0.449,0.776,1.53
CC/C(=C(\c1ccccc1)c1ccc(OCCN(C)C)cc1)c1ccccc1.O=C(O)CC(O)(CC(=O)O)C(=O)O [Tamoxifen Z-isomer citrate],0.933,1.41,6.34
Cc1nc2n(c(=O)c1CCN1CCC(c3noc4cc(F)ccc34)CC1)CCCC2O (stereo unspecified) [Paliperidone],1.4,0.722,0.593
COc1ccc(CNc2nc(N3CCC[C@H]3CO)ncc2C(=O)NCc2ncccn2)cc1Cl [Avanafil],0.905,0.873,1.11
NC(=O)N1c2ccccc2C=Cc2ccccc21 [Carbamazepine],0.803,0.95,1.42
CC(=O)Oc1ccccc1C(=O)O [Aspirin],0.997,0.785,0.737
Cl.O.O=C1Cc2cc(CCN3CCN(c4nsc5ccccc45)CC3)c(Cl)cc2N1 [Ziprasidone hydrochloride monohydrate],0.909,1.05,0.716
CCOC(=O)C1=C(C)NC(C)=C(C(=O)OC)C1c1cccc(Cl)c1Cl (stereo unspecified) [Felodipine],1.06,1.16,1.04
CC(C(=O)O)c1ccc(-c2ccccc2)c(F)c1 (stereo unspecified) [Flurbiprofen],1.09,0.856,1.47
O=C([O-])Cc1ccccc1Nc1c(Cl)cccc1Cl.[Na+] [Diclofenac sodium],0.777,1.05,1.75
CN(CCOc1ccc(CC2SC(=O)NC2=O)cc1)c1ccccn1 (stereo unspecified) [Rosiglitazone],0.664,1.87,1.22

Compound,bioluminescence [1],bioluminescence [2],bioluminescence [3]
CNC(=O)c1cc(Oc2ccc(NC(=O)Nc3ccc(Cl)c(C(F)(F)F)c3)cc2)ccn1.Cc1ccc(S(=O)(=O)O)cc1 [Sorafenib tosylate],0.401,0.343,0.504
CN(C)C(=N)NC(=N)N [Metformin],0.733,1.89,2.37
CNCCCC1c2ccccc2C=Cc2ccccc21.Cl [Protriptyline hydrochloride],0.749,0.571,1.14
Nc1nnc(-c2cccc(Cl)c2Cl)c(N)n1 [Lamotrigine],0.852,2.24,0.446
CC1COc2c(N3CCN(C)CC3)c(F)cc3c(=O)c(C(=O)O)cn1c23 (stereo unspecified) [Ofloxacin],1.08,2.88,1.19
CC(CN(C)C)CN1c2ccccc2CCc2ccccc21.O=C(O)/C=C\C(=O)O (stereo unspecified) [Trimipramine maleate],0.503,0.61,1.58
CCCCC1C(=O)N(c2ccccc2)N(c2ccccc2)C1=O [Phenylbutazone],2.33,1.76,2.68
O=C(NC1CCN(CCCCC2(C(=O)NCC(F)(F)F)c3ccccc3-c3ccccc32)CC1)c1ccccc1-c1ccc(C(F)(F)F)cc1 [Lomitapide],0.0143,0.124,0
COc1ccc([C@@H]2CC(=O)c3c(O)cc(O[C@@H]4O[C@H](CO[C@@H]5O[C@@H](C)[C@H](O)[C@@H](O)[C@H]5O)[C@@H](O)[C@H](O)[C@H]4O)cc3O2)cc1O [Hesperidin],1.16,0.805,1.75
C[C@H]1COc2c(N3CCN(C)CC3)c(F)cc3c(=O)c(C(=O)O)cn1c23 [Levofloxacin],0.997,0.587,0.861
O=c1[nH]cnc2c1ncn2[C@H]1CC[C@@H](CO)O1 [Didanosine],0.958,4.18,0.81
Nc1cccc2c1C(=O)N(C1CCC(=O)NC1=O)C2=O (stereo unspecified) [Pomalidomide],1.5,2.56,1.12
CCN(CC)C(=O)[C@@]1(c2ccccc2)C[C@H]1CN.Cl [Milnacipran ((1S-cis) hydrochloride)],0.856,2.09,0.808
O=C1[N-]C(=O)C(c2ccccc2)(c2ccccc2)N1.[Na+] [Phenytoin sodium],0.855,1.45,0.866
CS(=O)(=O)c1cccc(C[C@H](NC(=O)c2c(Cl)cc3c(c2Cl)CCN(C(=O)c2ccc4ccoc4c2)C3)C(=O)O)c1 [Lifitegrast],1.49,1.08,0.439
CO[C@H]1/C=C/O[C@@]2(C)Oc3c(C)c(O)c4c(O)c(c(/C=N/N5CCN(C6CCCC6)CC5)c(O)c4c3C2=O)NC(=O)/C(C)=C\C=C\[C@H](C)[C@H](O)[C@@H](C)[C@@H](O)[C@@H](C)[C@H](OC(C)=O)[C@@H]1C [Rifapentine],3.28,0.434,1.39
CCc1cc(C(N)=S)ccn1 [Ethinamide],2.05,0.707,1.99
CN1CCN(CCCN2c3ccccc3Sc3ccc(C(F)(F)F)cc32)CC1.Cl.Cl [Trifluoperazine dihydrochloride],0.771,1.31,1.23
CC(=O)OCC[N+](C)(C)C.[Cl-] [Acetylcholine chloride],0.981,1.09,1.15

Compound,bioluminescence [1],bioluminescence [2],bioluminescence [3]
CCOC(=O)c1ccc(C#Cc2ccc3c(c2)C(C)(C)CCS3)nc1 [Tazarotene],1.52,1.42,1.11
OC[C@H]1O[C@@H](n2cnc3c2NC=NC[C@H]3O)C[C@@H]1O [Pentostatin],0.674,0.797,1.59
CN(C)CC(c1ccc(O)cc1)C1(O)CCCCC1.O=C(O)CCC(=O)O (stereo unspecified) [Desvenlafaxine succinate hydrate],1.67,0.582,0.536
Cl.CNCC\C=C1\c2ccccc2CCc2ccccc12 [Nortriptyline hydrochloride],–,0.717,0.835
CO[C@H]1/C=C/O[C@@]2(C)Oc3c(C)c(O)c4c(O)c(c(/C=N/N5CCN(C)CC5)c(O)c4c3C2=O)NC(=O)/C(C)=C\C=C\[C@H](C)[C@H](O)[C@@H](C)[C@@H](O)[C@@H](C)[C@H](OC(C)=O)[C@@H]1C [Rifampicin],3.6,0.603,0.579
CS(=O)(=O)CCNCc1ccc(-c2ccc3ncnc(Nc4ccc(OCc5cccc(F)c5)c(Cl)c4)c3c2)o1 [Lapatinib],1.62,0.878,1.93
CCN(CC)CC(=O)Nc1c(C)cccc1C [Xylocaine],1.02,1.13,1.22
CC1=C(/C=C/C(C)=C/C=C/C(C)=C/C(=O)O)C(C)(C)CCC1 [Tretinoin],0.834,0.531,1.41
O=C(CCCCCCC(=O)Nc1ccccc1)NO [Vorinostat],1.13,0.409,0.384
Cc1ccc(Nc2nccc(N(C)c3ccc4c(C)n(C)nc4c3)n2)cc1S(N)(=O)=O [Pazopanib],0.948,0.395,0.583
CCN(CC)CCNC(=O)c1c(C)[nH]c(/C=C2\C(=O)Nc3ccc(F)cc32)c1C [Sunitinib],0.391,0.536,0.687
Nc1ncnc2c1ncn2[C@@H]1O[C@H](CO)[C@@H](O)[C@H]1O [Adenosine],–,0.746,0.654
CC(=O)OCC(=O)[C@@]1(O)CC[C@H]2[C@@H]3CCC4=CC(=O)C=C[C@]4(C)[C@H]3[C@@H](O)C[C@@]21C [Prednisolone-21-acetate],0.578,1.01,0.956
CO[C@H]1C[C@@H]2CC[C@@H](C)[C@@](O)(O2)C(=O)C(=O)N2CCCC[C@H]2C(=O)O[C@H]([C@H](C)C[C@@H]2CC[C@@H](OC(=O)C(C)(CO)CO)[C@H](OC)C2)CC(=O)[C@H](C)/C=C(\C)[C@@H](O)[C@@H](OC)C(=O)[C@H](C)C[C@H](C)/C=C/C=C/C=C/1C [Temsirolimus],1.26,0.978,0.856
N[C@@H]1CONC1=O [D-Cycloserine],1.3,1.11,1.69
Cc1cn([C@H]2C[C@H](N=[N+]=[N-])[C@@H](CO)O2)c(=O)[nH]c1=O [Zidovudine],5.37,1.35,3.76
CCCc1nc(C)c2c(=O)[nH]c(-c3cc(S(=O)(=O)N4CCN(CC)CC4)ccc3OCC)nn12 [Vardenafil],1.36,1.16,1.29
CCC(C)(C)C(=O)O[C@H]1C[C@@H](C)C=C2C=C[C@H](C)[C@H](CC[C@@H]3C[C@@H](O)CC(=O)O3)[C@H]21 [Simvastatin],1.45,1.71,0.364
